Consider 19 compounds from PubChem BioAssay (EPA / NIEHS).

Each structure is given as a SMILES string. Several values for one entry are separate records, joined by “and”; a condition that tells them apart may be missing. Equal entries are not always repeated. The source holds several records for some structures; these can differ, active in one and inactive in another. Activity calls are given as the source filed them. The calls were made as follows: active = hit-call score of the fitted dose curve at least 0.9, where 1 is the maximum; inactive = score below 0.9.

Test [1] has as its target Bile acid receptor (Homo sapiens) (UniProt Q96RI1). Briefly: ATG_IR1_CIS: Attagene CIS-FACTORIAL HepG2 Assay for human Nuclear Receptor Subfamily 1 Group H Member 4 (NR1H4), IR1 submotif (AID 2282946). The note with it: IR1 reporter transcription, actives raise or lower the signal. A digest of the protocol: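 Transient MRTU transfection, HepG2; 24 h dosing; RNA → RT-PCR → 6-FAM primer extension → HpaI digest → capillary electrophoresis fluorescence. Gain/loss of signal fitted relative to DMSO.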

Test [2] can be described thus: ATG_GRE_CIS: Attagene CIS-FACTORIAL HepG2 Assay for human Glucocorticoid Response Elements (GRE) (AID 2282947). As to conditions: HepG2 GRE cis-reporter, Attagene multiplex mRNA; actives raise or lower the signal. In a few lines: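 Following 24 h chemical exposure of transiently transfected HepG2 cells, total RNA was reverse-transcribed and reporter cDNA amplified, fluorescently labelled and sized by capillary electrophoresis. Signal gain or loss was fitted relative to DMSO vehicle.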

Test [3] is described as follows: ATG_ISRE_CIS: Attagene CIS-FACTORIAL HepG2 Assay for human Interferon Regulatory Factor 1 (IRF1) binding to an Interferon-Stimulated Response Element (ISRE) (AID 2282948). As to conditions: HepG2 ISRE cis-reporter (Attagene), mRNA transcription readout; actives raise or lower the signal. In a few lines: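 Transiently transfected HepG2 cells carrying cis-element reporter units, dosed 24 hours. Reporter mRNA quantified by RT-PCR, fluorescent primer extension, HpaI digestion and capillary electrophoresis. Bidirectional fitting relative to DMSO.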

Test [4] in a line: ATG_M_32_CIS: Attagene CIS-FACTORIAL HepG2 Assay for M32 Transcription Factor (Internal Marker) (AID 2282949).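 Also: background control marker of the multiplexed CIS panel rather than a real target.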 The note with it: HepG2 Attagene cis-factorial M32 reporter, mRNA; actives raise or lower the signal. A digest of the protocol:
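Fluorescent capillary electrophoresis peaks of HpaI-digested, FAM-labelled RT-PCR reporter products give the signal. Source: transiently transfected human liver HepG2 cells, 24 h after chemical dosing; bidirectional fitting against DMSO.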

Test [5] is described as follows: ATG_M_06_CIS: Attagene CIS-FACTORIAL HepG2 Assay for M06 Transcription Factor (Internal Marker) (AID 2282950). The note with it: HepG2 Attagene CIS-FACTORIAL M06 internal marker reporter; actives raise or lower the signal. A digest of the protocol:
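Cells (HepG2, transiently carrying cis-driven reporter units) receive chemical for 24 h before RNA isolation. Reporter cDNA is PCR-amplified, FAM-labelled by primer extension, HpaI-digested and sized on a capillary analyser.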

Test [6] concerns the target Hypoxia-inducible factor 1-alpha (Homo sapiens) (UniProt Q16665). As to the kind of experiment: ATG_HIF1a_CIS: Attagene CIS-FACTORIAL HepG2 Assay for human Hypoxia Inducible Factor 1 (HIF1A) (AID 2282951). The note with it: HepG2 Attagene cis-factorial HIF1a reporter transcription; actives raise or lower the signal. A digest of the protocol:
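HepG2, transient cis-reporter library, 24 h dosing. RNA → RT (oligo dT) → PCR → 6-FAM primer extension → HpaI → CE. Bidirectional curve fit vs DMSO.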

In test [7] the target is Hepatocyte nuclear factor 6 (Homo sapiens) (UniProt Q9UBC0). As to the kind of experiment: ATG_HNF6_CIS: Attagene CIS-FACTORIAL HepG2 Assay for human Hepatocyte Nuclear Factor 6 (HNF6) (AID 2282952). As to conditions: HepG2 Attagene cis-factorial HNF6 reporter transcription; actives raise or lower the signal. In a few lines:
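Reporter mRNA induction or loss in HepG2 after 24 h exposure; transient cis-MRTU transfection; fragments quantified by capillary electrophoresis; bidirectional analysis, DMSO as negative control.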

Test [8] deals with Heat shock factor protein 1 (Homo sapiens) (UniProt Q00613). As to the kind of experiment: ATG_HSE_CIS: Attagene CIS-FACTORIAL HepG2 Assay for human Heat Shock Transcription Factor 1 (HSE) (AID 2282953). The note with it: HepG2 HSE cis-reporter, Attagene RNA transcription; actives raise or lower the signal. In a few lines: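 Liver-derived HepG2 cells carry transiently introduced multiple reporter units governed by cis promoters. Reporter RNA measured 24 h post-dose through reverse transcription, PCR amplification, fluorescent labelling and capillary electrophoresis, normalised to DMSO.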
Heat shock factor protein 1 (Homo sapiens), sequence (Q00613 whole entry, looked up): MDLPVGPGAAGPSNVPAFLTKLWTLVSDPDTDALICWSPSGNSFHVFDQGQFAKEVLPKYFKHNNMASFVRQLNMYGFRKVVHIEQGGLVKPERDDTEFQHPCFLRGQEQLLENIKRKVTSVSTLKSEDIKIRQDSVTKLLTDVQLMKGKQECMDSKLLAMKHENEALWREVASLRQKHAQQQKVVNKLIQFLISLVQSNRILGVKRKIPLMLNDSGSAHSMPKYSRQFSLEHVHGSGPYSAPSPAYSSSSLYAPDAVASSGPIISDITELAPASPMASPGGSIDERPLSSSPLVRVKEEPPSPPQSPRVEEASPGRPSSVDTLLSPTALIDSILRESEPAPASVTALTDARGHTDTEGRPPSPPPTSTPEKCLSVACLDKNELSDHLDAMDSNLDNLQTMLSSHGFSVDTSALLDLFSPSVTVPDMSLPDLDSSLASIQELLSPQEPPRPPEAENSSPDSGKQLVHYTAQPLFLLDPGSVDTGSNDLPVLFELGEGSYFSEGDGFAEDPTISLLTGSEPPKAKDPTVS

Test [9] in a line: ATG_MRE_CIS: Attagene CIS-FACTORIAL HepG2 Assay for human Metal Responsive Element (MRE) (AID 2282954). The note with it: HepG2 MRE cis-reporter transcription, Attagene multiplex; actives raise or lower the signal. In a few lines:
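Step one: transfect HepG2 with cis-regulated reporter units. Step two: dose 24 h. Step three: isolate RNA, RT-PCR, 6-FAM label, HpaI digest, capillary electrophoresis. Fit bidirectionally to DMSO.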

Test [10] is described as follows: ATG_PBREM_CIS: Attagene CIS-FACTORIAL HepG2 Assay for human Phenobarbital-responsive Enhancer Module (PBREM) (AID 2282955). As to conditions: HepG2 PBREM cis-reporter, Attagene multiplexed transcription; actives raise or lower the signal. A digest of the protocol:
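HepG2, transient MRTU transfection, 24 h dosing; RNA → oligo(dT) RT → PCR → 6-FAM extension → HpaI → CE. Bidirectional fit vs DMSO.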

Hepatocyte nuclear factor 6 (Homo sapiens), sequence (Q9UBC0 whole entry, looked up, the tested form may be a part): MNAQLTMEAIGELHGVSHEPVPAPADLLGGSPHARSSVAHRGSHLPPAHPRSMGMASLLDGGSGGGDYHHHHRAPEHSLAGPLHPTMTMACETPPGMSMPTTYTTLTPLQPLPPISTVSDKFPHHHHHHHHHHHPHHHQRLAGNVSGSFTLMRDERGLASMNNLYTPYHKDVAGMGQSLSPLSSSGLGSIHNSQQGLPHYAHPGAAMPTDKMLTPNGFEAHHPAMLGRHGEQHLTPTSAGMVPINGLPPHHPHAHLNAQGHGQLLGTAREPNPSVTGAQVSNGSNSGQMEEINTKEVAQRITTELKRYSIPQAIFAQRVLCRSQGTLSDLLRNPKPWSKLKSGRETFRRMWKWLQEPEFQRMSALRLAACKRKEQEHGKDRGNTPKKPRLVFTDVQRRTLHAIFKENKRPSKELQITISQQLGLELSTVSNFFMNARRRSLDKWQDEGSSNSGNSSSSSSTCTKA
Bile acid receptor (Homo sapiens), sequence (Q96RI1 whole entry, looked up): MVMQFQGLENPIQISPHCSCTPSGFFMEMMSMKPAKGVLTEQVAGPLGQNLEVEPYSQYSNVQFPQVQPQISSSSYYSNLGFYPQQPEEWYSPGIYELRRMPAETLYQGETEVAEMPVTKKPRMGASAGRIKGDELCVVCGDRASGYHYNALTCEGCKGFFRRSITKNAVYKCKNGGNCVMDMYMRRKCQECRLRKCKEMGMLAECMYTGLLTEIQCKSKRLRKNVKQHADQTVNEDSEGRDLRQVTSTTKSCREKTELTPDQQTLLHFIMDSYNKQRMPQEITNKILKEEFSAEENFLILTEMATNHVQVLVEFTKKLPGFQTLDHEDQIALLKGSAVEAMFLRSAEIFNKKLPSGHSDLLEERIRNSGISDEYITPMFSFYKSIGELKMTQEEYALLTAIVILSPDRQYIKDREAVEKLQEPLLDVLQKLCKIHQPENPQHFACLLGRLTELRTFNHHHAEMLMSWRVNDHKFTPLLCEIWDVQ
Hypoxia-inducible factor 1-alpha (Homo sapiens), sequence (Q16665 whole entry, looked up): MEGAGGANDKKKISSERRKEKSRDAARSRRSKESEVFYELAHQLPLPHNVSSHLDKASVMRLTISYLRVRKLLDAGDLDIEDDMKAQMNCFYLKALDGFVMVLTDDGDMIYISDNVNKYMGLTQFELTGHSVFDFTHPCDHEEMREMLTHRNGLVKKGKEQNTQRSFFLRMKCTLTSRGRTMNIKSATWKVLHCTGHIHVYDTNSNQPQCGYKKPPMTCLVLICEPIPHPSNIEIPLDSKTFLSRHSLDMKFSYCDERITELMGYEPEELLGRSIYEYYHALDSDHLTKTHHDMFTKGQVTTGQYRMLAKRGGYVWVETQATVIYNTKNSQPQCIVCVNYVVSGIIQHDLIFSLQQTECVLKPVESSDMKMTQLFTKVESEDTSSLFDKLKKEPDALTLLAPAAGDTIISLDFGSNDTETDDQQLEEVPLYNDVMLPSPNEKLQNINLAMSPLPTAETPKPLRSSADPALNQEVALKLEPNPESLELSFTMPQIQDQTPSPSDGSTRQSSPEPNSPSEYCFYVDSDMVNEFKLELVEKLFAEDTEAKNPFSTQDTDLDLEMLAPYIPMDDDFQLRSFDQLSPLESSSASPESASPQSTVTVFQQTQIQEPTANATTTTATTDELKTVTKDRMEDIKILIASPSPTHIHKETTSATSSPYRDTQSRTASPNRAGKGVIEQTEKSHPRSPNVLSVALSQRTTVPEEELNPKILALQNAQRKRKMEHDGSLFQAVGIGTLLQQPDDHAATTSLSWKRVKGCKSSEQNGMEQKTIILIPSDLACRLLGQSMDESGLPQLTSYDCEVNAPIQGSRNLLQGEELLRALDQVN

The term AC50 denotes the midpoint of the concentration-response curve, whichever way the signal moves. For the compound `C=CCc1cc(S(=O)(=O)c2ccc(O)c(CC=C)c2)ccc1O`, the AC50 in test [1] was 51.1 µM (active); in test [8] it was 54.7 µM (active); in test [9], 47 µM (active). Moreover, the compound was classed as inactive in [2], in [3], in test [4], in [5], in test [6] and in [7]. For the same compound, the outcome in [10] was inactive.

As to `O=C(Cl)C(F)(F)C(F)(F)C(F)(F)C(=O)Cl`, the outcome in test [1], in test [2], in test [3], in [4], in test [5] and in test [6] was inactive. Besides, the result in test [7], in test [8], in test [9] and in test [10] was inactive.

With `c1ccc2cc3ccccc3cc2c1`, the call in test [1], in test [2], in [3], in test [4], in test [5] and in test [6] was inactive. Moreover, the compound was called inactive in [7], in [9] and in [10].

For the compound `Nc1ccn([C@@H]2O[C@H](CO)[C@@H](O)[C@@H]2O)c(=O)n1`, the call in [1], in test [2], in test [3], in [4], in test [5] and in test [6] was inactive. Moreover, the compound was called inactive in test [7], in test [8], in test [9] and in [10].

Turning to `CCCCCOC(C)=O`, the compound was called inactive in test [1], in test [2], in [3], in test [4], in test [5] and in [6]. Besides, the compound was classed as inactive in test [7], in test [8], in test [9] and in [10].

For `C[Si](C)(C)C(F)(F)C(F)(F)C(F)(F)F`, the call in test [1], in test [2], in [3], in [4], in test [5] and in [6] was inactive. Also, the compound was classed as inactive in test [7], in test [8], in [9] and in test [10].

Regarding `CCN(CC)C(=S)SSC(=S)N(CC)CC`, the AC50 in [1] is 67.8 µM (active); in test [3], 81.3 µM (active); in [8], 111 µM (active); in test [9], 148 µM (active); in test [10] it was 166 µM (active). In addition, the outcome in test [2], in test [4] and in [5] was inactive.

For `O=S(=O)(O)CCC(F)(F)C(F)(F)C(F)(F)C(F)(F)C(F)(F)C(F)(F)F`, the outcome in test [1], in test [2], in test [3], in [4], in test [5] and in [6] was inactive. Also, the call in test [7], in [8], in test [9] and in [10] was inactive.

For the compound `NC(=O)N(O)[C@@H]1COc2cc(OCc3ccccc3)ccc21`, the call in test [1], in test [2], in test [3], in test [4], in test [5] and in [6] was inactive. Further, the compound was called inactive in test [7], in test [8], in test [9] and in [10].

For the compound `Cc1nccn1-c1ccc(Sc2cccc(C3(C(N)=O)CCOCC3)c2)cc1`, the AC50 in test [1] is 1.01 µM (active); in [2], 5.85 µM (active); in [3] it was 7.26 µM (active); in [7], 7.22 µM (active); in test [9] it was 6.89 µM (active); in test [10], 3.41 µM (active). Moreover, the result in test [4], in test [5], in test [6] and in test [8] was inactive.

As for `O=C(O)c1cccc(C(=O)O)c1`, the outcome in test [1], in [2], in [3], in test [4], in [5] and in [6] was inactive. Also, the call in [7], in [8] and in [9] was inactive.

As for `OCCC(F)(F)C(F)(F)C(F)(F)C(F)(F)F`, the call in [1], in [2], in [3], in test [4], in [5] and in [6] was inactive. Besides, the result in test [7], in test [8], in test [9] and in test [10] was inactive.

Take `CCCOc1ccc(S(=O)(=O)N2CCN(CC)CC2)cc1-c1nc2c(CC)n(Cc3ccccn3)nc2c(=O)[nH]1`: the AC50 is 100 µM (active) in test [1]; 70 µM (active) in test [3]; 19.8 µM (active) in test [6]; 34.8 µM (active) in test [9]; 2.66 µM (active) in [10]. In addition, the compound was called inactive in [2], in test [4], in [5], in test [7] and in test [8].

As for `FC(F)=C(F)C(F)(F)C(F)(F)C(F)(F)C(F)(F)C(F)(F)C(F)(F)F`, the compound was classed as inactive in [1], in test [2], in test [3], in test [4], in test [5] and in test [6]. In addition, the compound was classed as inactive in test [7], in test [8], in test [9] and in test [10].

Consider `O=S(=O)(O)c1ccc(N=Nc2c(O)ccc3cc(S(=O)(=O)O)ccc23)cc1`, for which the compound was classed as inactive in test [1], in test [2], in test [3], in test [4], in [5] and in [6]. Moreover, the call in test [7], in test [8], in test [9] and in test [10] was inactive.

For `OC(O)(C(F)C(O)(O)C(F)(F)F)C(F)(F)F`, the outcome in test [1], in test [2], in test [4], in test [5], in [6] and in test [7] was inactive. The compound was called inactive in test [8], in test [9] and in test [10]. Moreover, the AC50 in [3] is 27.8 µM (active) and 9.44 µM (active).

Take `O=C(O)[C@H](O)[C@@H](O)C(=O)O`: the compound was called inactive in [1], in test [2], in [3], in test [4], in [5] and in [7]. Also, the call in test [8], in test [9] and in [10] was inactive.

As for `CC(C)CCCCCCOC(=O)C1CCCCC1C(=O)OCCCCCCC(C)C` (centres undefined), the compound was called inactive in [1], in test [2], in [3], in [4], in test [5] and in test [6]. In addition, the result in [7] and in test [9] was inactive.

`Cc1cccc(O)c1C`: the AC50 in test [1] was 23.7 µM (active). In addition, the outcome in test [1], in [2], in test [3], in test [4], in [5] and in test [6] was inactive. Besides, the call in [7], in test [8], in test [9] and in test [10] was inactive.
